Screening data deposited in PubChem BioAssay by Broad Institute.
An excerpt weighted towards active compounds, which were near 3.1% of everything screened.
Statin myotox sup: protects C2C12 myotubes from simvastatin toxicity; 0.78% of 330,000 active; rescue of ATP level, % at 7.49 µM; ATP luminescence, 48 h; scaled: DMSO 0, geranylgeraniol control 100; AID 602340;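 active = mean ATP rescue above about 67%, or every replicate alone reaching that limit, limit read from the data, passing the limit was not always enough; inconclusive = no clear call, values can overlap the other calls; inactive = mean under the limit and some replicate under it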;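 also: myotubes were challenged with 10 µM simvastatin during compound exposure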
esBAF inh: blocks esBAF chromatin remodeling in mouse ES cells; Bmi1-luciferase knock-in reporter, 24 h; 100% = twice the neutral-well signal; reporter increase, % at 12.5 µM; 2% of 350,000 active; in the data active = activation above about 40%; inconclusive = no clear call, values can overlap the other calls;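 also: 0% = median of the plate's neutral control wells and 100% = double that signal; a rise in the Bmi1 reporter signal indicates esBAF inhibition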
MITF TRPM1 HTS: increases MITF-driven TRPM1 promoter luciferase signal; SK-MEL-5 TRPM1-promoter luciferase, 24 h; % of positive control, neutral wells = 0; activation, % at 12.5 µM; 0.75% of 300,000 active;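 active = mean activation of at least 80% with every replicate also reaching 80%; inconclusive = mean reaches 80% but some replicate falls short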;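 also: 0% = neutral control wells and 100% = parthenolide positive control wells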
Rtt109 Vps75: C. albicans Rtt109 histone acetyltransferase inhibition; purified Rtt109/Vps75, ThioGlo CoA-SH fluorescence, 4 h; inhibition, % at 34.9 µM; 0.16% of 330,000 active; AID 540336;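 active = inhibition of at least 50% in every replicate; inconclusive = best replicate reaches 50% inhibition but some replicates fall short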
Target sequence (Q5AAJ8 whole entry, looked up): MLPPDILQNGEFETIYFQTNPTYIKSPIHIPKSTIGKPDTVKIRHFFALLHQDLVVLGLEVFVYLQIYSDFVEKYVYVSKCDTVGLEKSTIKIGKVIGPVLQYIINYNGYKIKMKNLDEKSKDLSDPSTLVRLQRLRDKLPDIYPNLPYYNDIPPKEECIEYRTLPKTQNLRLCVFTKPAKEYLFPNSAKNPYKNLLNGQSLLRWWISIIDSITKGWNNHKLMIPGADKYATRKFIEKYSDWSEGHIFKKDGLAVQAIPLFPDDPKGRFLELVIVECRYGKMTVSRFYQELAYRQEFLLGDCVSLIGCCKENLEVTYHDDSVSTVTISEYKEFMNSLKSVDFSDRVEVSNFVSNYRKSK
Wnt bcat act: activates Wnt/beta-catenin signaling in a reporter cell assay; activator, plate reader; activation, % at 9.35 µM; 1.2% of 300,000 active; in the data active = activation above about 30%, passing the limit was not always enough; inconclusive = no clear call, values can overlap the other calls;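 also: 0% = neutral control wells and 100% = positive control wells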
* = called active by the depositor; u = inconclusive; x = no result shown.

SMILES	Statin myotox sup	esBAF inh	MITF TRPM1 HTS	Rtt109 Vps75	Wnt bcat act
Cc1cc(Cl)c2oc(C(=O)N3CCN(C(=O)c4ccco4)CC3)c(C)c2c1	-16	52*	58	3	16
C(=N\Nc1ncnc2nc[nH]c12)/c1cccs1	3	10	56	15	61*
Cc1ccc(/C=C/C(=O)Nc2cc(C)on2)cc1	33	25	75	1	35*
CCCCCCOC(=O)c1ccccc1NC(=O)/C=C/C(=O)O	12	36	x	5	34*
COn1c(-c2ccccc2)nc2ccc(Cl)cc21	-8	65*	x	7	x
CN(c1ccc(C(=O)NCCSC(C)(C)C)cc1)S(=O)(=O)c1ccccc1	7	0	7	5	44*
CC(C)CC#Cc1cnc2c(c1)C(=O)N([C@@H](C)CO)C[C@@H](C)[C@@H](CN(C)Cc1ccc3c(c1)OCO3)O2	-5	-2	x	x	x
Brc1cc2c(cc1/C=N/Nc1nc3ccccc3s1)OCO2	-25	68*	x	7	x
CC(C)NC(=O)Nc1ccc2c(c1)C(=O)N([C@@H](C)CO)C[C@H](C)[C@@H](CN(C)CC1CCCCC1)OCCCC[C@H](C)O2	x	-4	x	x	x
c1cnc(SCCCOc2ccc3ccccc3c2)nc1	5	38	78	-4	0
O=C1CC(c2ccncc2)c2cc3c(cc2N1)OCCO3 (configuration not stated)	126*	1	-20	-7	3
CN1CCN(c2nc3c(c(=O)[nH]c(=O)n3C)n2Cc2ccc(Cl)cc2)CC1	1	-3	-17	67*	-1
Cc1cccc(S(=O)(=O)N2[C@@H]3Cn4c(cccc4=O)[C@H]2[C@@H](C(=O)NC2CCC2)[C@@H]3CO)c1	0	5	x	x	x
C[C@@H]1CCCCO[C@@H](CN(C)S(=O)(=O)c2ccc(Cl)cc2)[C@H](C)CN([C@@H](C)CO)C(=O)c2cc(NS(C)(=O)=O)ccc2O1	-1	-3	x	x	x
CN(C)c1ccc(/C=N/NC(=S)NCc2ccccc2)cc1	1	29	x	-5	2
COCCNC(=O)c1ccc2c(Cl)c3c(nc2c1)CCC3	0	u	100*	11	36*
COc1ccc(S(=O)(=O)Nc2ccc3c(c2)CC(=O)N([C@@H](C)CO)C[C@H](C)[C@H](CN(C)Cc2ccc(C(=O)O)cc2)O3)cc1	16	-4	x	x	x
CC1=NN(c2ccccc2)C(=O)/C1=C/c1c(O)n(-c2ccc(F)cc2)[nH]c1=O	-1	55*	14	36	7
CCSc1nnc(NC(=O)c2cccnc2)s1	x	x	4	-1	x
COc1ccc(S(N)(=O)=O)cc1C(=O)NCCCN1CCN(c2cccc(Cl)c2)CC1	2	18	1	1	x
c1ccc(CSCc2nc3ccccc3[nH]2)cc1	x	x	111*	2	x
CCCN(C)C[C@H]1Oc2cc(C3=CCCC3)ccc2S(=O)(=O)N([C@@H](C)CO)C[C@@H]1C	12	x	x	x	x
C[C@H]1CCCCO[C@@H](CN(C)Cc2ccccc2)[C@@H](C)CN([C@@H](C)CO)C(=O)c2cc(NC(=O)Nc3ccccc3)ccc2O1	x	1	x	x	x
CC=Cc1ccc2n(c1=O)C[C@H]1[C@H](CO)[C@@H](C(=O)Nc3ccc(-c4ccccc4)cc3)N(CC)[C@@H]21 (mixture of isomers)	1	46*	x	x	x
COC(=O)N(C)C[C@@H]1OCc2ccccc2-c2c(n(C)c3ccccc23)C(=O)N([C@@H](C)CO)C[C@@H]1C	-13	1	x	x	x
SMILES	Statin myotox sup	esBAF inh	MITF TRPM1 HTS	Rtt109 Vps75	Wnt bcat act
C[C@H](CO)N1C[C@H](C)[C@@H](CN(C)S(C)(=O)=O)Oc2cc(C3=CCCC3)ccc2S1(=O)=O	-4	x	x	x	x
Cc1nn2c(-c3ccc(Cl)cc3)ccnc2c1-c1ccccc1	-40	57*	x	-1	10
CCn1cc(Br)c(C(=O)Nc2ccc(F)c(Cl)c2)n1	x	58*	x	x	21
Cc1[nH]c2ccccc2c(=O)c1CN(C)Cc1ccccc1	x	57*	37	-5	2
CCOc1ccc(N=C2Sc3nc4ccc(C)cc4cc3CN2CCOC)cc1	-4	54*	6	-3	-3
O=C(COC(=O)COc1ccc2c(c1)CCC2)Nc1ccccc1	5	42*	30	1	0
CCc1nc(-c2ccc(-c3ccc(OC)cc3)nc2OC)no1	-24	10	12	2	56*
Clc1ccc(-c2csc(N/N=C/c3ccco3)n2)cc1	x	x	37	6	14
O=C(NC1CCN(Cc2ccccc2)CC1)c1ccc(Cn2c(=S)[nH]c3ccc(N4CCOCC4)cc3c2=O)cc1	-10	31	81*	3	13
CCC(C)Sc1nc2c(c(=O)[nH]c(=O)n2C)n1Cc1ccc(Cl)cc1 (configuration not stated)	130*	-2	19	6	x
COc1cccc(CNC(=O)C[C@@H]2C=C[C@@H](NC(=O)C3CCC3)[C@H](CO)O2)c1	5	-1	x	x	x
CC(=O)N(C)C[C@H]1Oc2cc(-c3ccccc3F)ccc2S(=O)(=O)N([C@@H](C)CO)C[C@@H]1C	6	4	x	x	x
Cc1ccc2nc(N(CCCN(C)C)C(=O)c3ccc(S(=O)(=O)N(C)C)cc3)sc2c1	x	x	2	-11	2
CCCS/C(N)=N/N=C/c1cc(C)ccc1O	x	x	123*	1	x
COc1ccc(/C=N/Nc2ccccn2)cc1O	-3	14	85*	3	48*
CC(NC(=O)c1sc2ccccc2c1Cl)C1CCCO1 (configuration not stated)	x	x	126*	0	28
C[C@@H]1CCCCO[C@@H](CN(C)CC2CCCCC2)[C@H](C)CN([C@H](C)CO)C(=O)c2cc(NS(=O)(=O)c3ccccc3)ccc2O1	-244	-2	x	x	x
CCCOc1ccc(C(=O)CCNc2cccc(Cl)c2)cc1	13	3	20	0	-3
C[C@@H]1CCCCO[C@@H](CN(C)S(=O)(=O)c2ccccc2)[C@H](C)CN([C@@H](C)CO)C(=O)c2cc(NC(=O)c3ccncc3)ccc2O1	x	11	x	x	x
Cc1cc(OCCCn2cnc3ccccc3c2=O)ccc1[N+](=O)[O-]	x	x	6	3	-1
O=C(C[C@H]1CC[C@@H](NC(=O)NC2CCCC2)[C@@H](CO)O1)NCc1ccc(F)cc1	1	-1	x	x	x
N#CCc1ccc(OC(=O)c2cccnc2Cl)cc1	-9	60*	70	-20	39*
COc1cccc(NC(=O)N2C[C@H](O)COC[C@H]3O[C@@H](CC(=O)NC4CCC4)CC[C@@H]32)c1	-5	5	x	x	x
CCC1CCc2c(c3ccccc3[nH]c2=O)O1 (configuration not stated)	10	-2	1	-2	x
